Assays:
Type in all cases: functional
[1] = molecular target: Solute carrier family 2, facilitated glucose transporter member 1 (Homo sapiens) (UniProt P11166); experiment: ST_JUDE_LEISH: Cytotoxicity at 2uM final concentration against transgenic Leishmania Mexicana promastigotes LmGLUT1 that are glucose transport deficient and complemented with the human glucose transporter GLUT1. Activity is measured by DNA content using SYBR green in vitro
[2] = molecular target: Hexose transporter 1 (Plasmodium falciparum) (UniProt O97467); experiment: ST_JUDE_LEISH: Cytotoxicity at 2uM final concentration against transgenic Leishmania Mexicana promastigotes LmPfHT that are glucose transport deficient and complemented with the Plasmodium falciparum hexose transporter. Activity is measured by DNA content using SYBR green in vitro
[3] = molecular target: Glucose transporter (Leishmania mexicana) (UniProt O61059); experiment: ST_JUDE_LEISH: Cytotoxicity at 2uM final concentration against transgenic Leishmania Mexicana promastigotes LmGT2 that are glucose transport deficient and complemented with the L. Mexicana glucose transporter 2. Activity is measured by DNA content using SYBR green in vitro

Chain of Solute carrier family 2, facilitated glucose transporter member 1 (Homo sapiens) (P11166 whole entry): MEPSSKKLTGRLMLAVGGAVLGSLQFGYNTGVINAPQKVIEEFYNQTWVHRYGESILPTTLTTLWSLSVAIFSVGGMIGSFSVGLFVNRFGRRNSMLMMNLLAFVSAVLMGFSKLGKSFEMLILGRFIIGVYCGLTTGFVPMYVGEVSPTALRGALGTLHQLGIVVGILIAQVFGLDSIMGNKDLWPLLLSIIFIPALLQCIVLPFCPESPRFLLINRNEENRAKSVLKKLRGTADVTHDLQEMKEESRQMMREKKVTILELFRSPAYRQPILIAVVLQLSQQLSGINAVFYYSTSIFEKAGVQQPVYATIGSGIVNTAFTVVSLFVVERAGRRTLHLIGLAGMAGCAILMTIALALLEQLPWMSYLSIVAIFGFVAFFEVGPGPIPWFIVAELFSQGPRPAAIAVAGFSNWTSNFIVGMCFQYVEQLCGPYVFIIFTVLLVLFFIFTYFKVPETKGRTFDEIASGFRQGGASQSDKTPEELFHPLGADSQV

Row | Compound | inhibition [1] | inhibition [2] | inhibition [3]
1 | CCCCc1cc(=O)oc2cc(C)cc(OCc3ccccc3F)c12 | -0.28% | 1.33% | 1.06%
2 | CC(C)NCc1ccc(-c2cccc(NC(=O)c3cccc(C#N)c3)c2)cc1 | 2.87% | 2.38% | -2.27%
3 | CCc1ccc(OCc2ccccc2C(=O)Nc2ccc3nc(C)cc(N)c3c2)cc1 | 2.1% | 2.87% | 1.97%
4 | N#Cc1c(-c2ccccc2)cn2c1[nH]c(=O)c1ccccc12 | -1.7% | 2.37% | 1.89%
5 | Cc1cn(CC(=O)Nc2cccc(-c3cccc(-c4nc5cccc(C)c5[nH]4)c3)c2)c(=O)[nH]c1=O | 4.43% | 3.47% | 5.03%
6 | CN1CCN(Cc2c(O)ccc3c(=O)c(Oc4ccc(C(C)(C)C)cc4)c(C(F)(F)F)oc23)CC1 | 70.7% | 74.1% | 46.6%
7 | COc1ccccc1-c1cccc(-c2cccc(NC(=O)c3ccc([N+](=O)[O-])o3)c2)n1 | 11.2% | 16.8% | 9.06%
8 | COc1ccc(S(=O)(=O)N2CCCc3ccc(Br)cc32)cc1N1CCN(C(=O)C(Cl)(Cl)Cl)CC1 | 2.54% | 2.99% | 1.28%
9 | Cc1cc(N[C@@H](Cc2ccccc2)C(=O)NCCOc2ccccc2)nc(NCc2ccccc2C)n1 | 7.28% | 7.01% | 4.21%
10 | O=C(Nc1cccc(CN2CCN(Cc3ccc(O)cc3)CC2)c1)c1ccc(-c2ccccc2)cc1 | 4.37% | 2.25% | -3.36%
11 | CC(C)(CNC(=O)C1CCN(CCOc2ccc(Cl)cc2)CC1)c1nc(-c2ccc(Cl)c(O)c2)c(-c2ccncc2)[nH]1 | 0.46% | 1.55% | -0.21%
12 | CCOC(=O)COc1cccc(CNc2ccc3nc(N)nc(N)c3c2)c1 | 2.95% | 1.84% | 1.48%
13 | Cc1cc(CNCCCCCCCNCc2ccc(Cl)cc2)ccc1O | 0.64% | 3.98% | 0.81%
14 | O=C(Nc1cccc(-c2cccc(-c3nc4ccccc4[nH]3)c2)c1)c1cccnc1 | 2.95% | 2.73% | 0.76%
15 | Cc1ccc(NC(=O)c2ccc(N3CCN(c4ccncc4)CC3)cc2)cc1F | 68% | 74.7% | 82.4%
16 | COc1ccccc1Cn1ccnc1SCC(=O)Nc1cccc(C(F)(F)F)c1 | 0.58% | 0.38% | -0.75%

Row | Compound | inhibition [1] | inhibition [2] | inhibition [3]
17 | COc1cc(Cc2cnc(N)nc2N)ccc1Oc1ccc(N)cc1 | 1.44% | 0.48% | 0.97%
18 | COc1ccc(Cl)cc1N1CCN(CCCNC(=O)c2ccc(-c3nc4cc(Cl)c(F)cc4[nH]3)c(F)c2)CC1 | 6.94% | 2.24% | 4.99%
19 | CC(C)(C)CCN1CCC(CNC(=O)c2cc(-c3cccc(Cl)c3)cs2)C1 (stereo unspecified) | 0.6% | -0.8% | -1.21%
20 | COc1ccc(NC(=O)Nc2nc(-c3ccc(Cl)c(C)c3)cs2)cc1N1CCN(C)CC1 | 0.68% | 3.54% | 2.63%
21 | NC(CC1CC(=O)N1CC(=O)O)C(=O)O (stereo unspecified) | 8.57% | 7.82% | 8.53%
22 | O=C(NCc1ccc(C(F)(F)F)cc1)c1cccc(-c2nnc(-c3cccc(-c4cncnc4)c3)o2)c1 | 9.91% | 4.62% | 4.68%
23 | COc1cc(NCCCNCc2cn(Cc3cc(Br)cc(Br)c3)c3ccccc23)nc2ccccc12 | 4.87% | 1.54% | 2.54%
24 | O=S(=O)(c1cccc(Cl)c1F)N(CCC(O)(C(F)(F)F)C(F)(F)F)Cc1cccc(O)c1 | 5.8% | -1.78% | -0.05%
25 | CC(C)(C)c1ccc(NC(=O)c2ccc(CN3CCCN(Cc4cccc(F)c4)CC3)cc2)cc1 | 13.7% | 13.3% | 11.8%
26 | CC(C)C[C@@H]1C(=O)N[C@H](C2Cc3ccccc3C2)C(=O)N1[C@@H](C(=O)O)c1ccc(F)cc1F | 1.91% | 2.13% | 0.39%
27 | Cc1cccc(NC(=O)Nc2cccc(-c3ccc(-c4nc5cc(C(F)(F)F)ccc5[nH]4)cc3)c2)c1 | 5.86% | 2.01% | 1.66%
28 | NC1=NC2(CCCC2)C(c2ccc(Cl)c(Cl)c2)C(N)=N1 (stereo unspecified) | 2.63% | 3.21% | 4.7%
29 | O=C(Nc1cccc(-c2nn3ccccc3c2-c2ccnc(Nc3cccc(N4CCCC4=O)c3)n2)c1)c1cc(F)ccc1F | 2.51% | 3.22% | 1.96%
30 | c1ccc2c(Nc3ccc(Oc4ccc(Nc5c6ccccc6nc6ccccc56)cc4)cc3)c3ccccc3nc2c1 | 2.32% | 0.88% | -1.82%
31 | Cc1cc2c(NC(=O)NC3CCN(Cc4ccc(Cl)c(Cl)c4)CC3)cccc2cn1 | 0.94% | -0.05% | -3.37%
32 | Cc1cc(NC(=O)NCCN2CCC(NC(=O)c3ccc(F)cc3)CC2)c2ccccc2n1 | -0.27% | -0.3% | -3.5%

Reference: ChEMBL document CHEMBL3433997, “St. Jude Leishmania screening dataset” (2016)
